Compounds with a hit are over-represented: about 2.9% of the library has one in this group of screens.
Nrf2 inh – Nrf2 pathway inhibition; A549 ARE-Fluc reporter, luciferase luminescence, 18-24 h; Potency, µM (doses to about 46 µM), for the others: top-dose activity change, negative = inhibition, most hits filed as inhibitors; 2.1% of 360,000 active; AID 504444; further: on the % scale 0 is the no-effect control and ±100 the full control effect; nearly all actives have a fitted effect of over 60% in size
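A549 ARE_Fluc cells, 5000/well, 5% FBS OPTI-MEM; compounds in dose-response, 18-24 h at 37 °C/5% CO2; CellTiter-Fluor viability read (Ex 405/Em 525), then BugLite luciferase luminescence = Nrf2 activity.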
ATXN2 expr inh – ATXN2 expression inhibition; AID 1745845; 0.72% of 360,000 active; Potency, µM (titrated, usually from 57 µM), inactives show top-dose activity change, negative = inhibition, actives largely listed as inhibitors; HEK-293 ATXN2-luciferase reporter, luminescence, 24 h; further: on the % scale 0 is the no-effect control and ±100 the full control effect; nearly all actives have a fitted effect of over 55% in size
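ATXN2-luciferase reporter cells (luciferase flanked by upstream and downstream ATXN2 gene portions) were treated 24 h at 37 °C with compounds at up to 57 uM. SteadyGlo luminescence gave expression; GF-AFC fluorescence gave viability.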
S2 tox – cell viability loss in ATXN counter-screen. S2 cells (HEK-293 line with an ATXN2-luciferase reporter) viability, CellTiter-Fluor protease fluorescence, 24 h. Potency, µM (highest dose often 56.7 µM), most hits filed as cytotoxic. 0.49% of 400,000 active; further: nearly all actives have a fitted effect of over 40% in size
A549 tox-1 – A549 cytotoxicity, counter-screen for Nrf2 inhibitors | A549 ARE-Fluc cells, CellTiter-Fluor viability, 18-24 h | Potency, µM (top dose mostly 46 µM), without a hit: top-dose activity change, negative = cytotoxicity, most hits filed as inhibitors | 0.16% of 390,000 active | AID 504648; further: on the % scale 0 is the no-effect control and ±100 the full control effect
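A549 ARE-Fluc cells in 5% FBS OPTI-MEM, 5000 cells/well, rested 2 h then exposed to compounds in concentration-response for 18-24 h at 37 °C. Viability by CellTiter-Fluor fluorescence (Ex 405/Em 525) after 30 min; luciferase luminescence (BugLite, 15 min, RT) read afterwards.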
Nrf2 ARE act – Nrf2 pathway activation; AREc32 ARE-luciferase reporter (MCF7-derived line), luminescence, 24 h; Potency, µM (highest dose often 46.1 µM), for the others: at the highest dose activation, usual class: activators; 0.31% of 410,000 active; further: % of control where 0% means no effect; nearly all actives have a fitted effect of over 65% in size
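Steps: seed AREc32_Fluc cells (1000/well, 5% FBS OPTI-MEM); incubate overnight at 37 deg C; add 23 nL compound; incubate 24 hr; add Steady-Glo; hold 30 min RT; read luminescence.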
FLuc counter 3 – blocks purified firefly luciferase in Nrf2 counterscreen | AID 720522 | Potency, µM (top dose mostly 57.5 µM), without a hit: at the top dose activity change, negative = inhibition, actives largely listed as inhibitors | purified firefly luciferase, luminescence inhibition | 4% of 1,400 active | shares compounds with Nrf2 inh; further: on the % scale 0 is the no-effect control and ±100 the full control effect; nearly all actives have a fitted effect of over 65% in size
Target sequence (P08659 whole entry, looked up): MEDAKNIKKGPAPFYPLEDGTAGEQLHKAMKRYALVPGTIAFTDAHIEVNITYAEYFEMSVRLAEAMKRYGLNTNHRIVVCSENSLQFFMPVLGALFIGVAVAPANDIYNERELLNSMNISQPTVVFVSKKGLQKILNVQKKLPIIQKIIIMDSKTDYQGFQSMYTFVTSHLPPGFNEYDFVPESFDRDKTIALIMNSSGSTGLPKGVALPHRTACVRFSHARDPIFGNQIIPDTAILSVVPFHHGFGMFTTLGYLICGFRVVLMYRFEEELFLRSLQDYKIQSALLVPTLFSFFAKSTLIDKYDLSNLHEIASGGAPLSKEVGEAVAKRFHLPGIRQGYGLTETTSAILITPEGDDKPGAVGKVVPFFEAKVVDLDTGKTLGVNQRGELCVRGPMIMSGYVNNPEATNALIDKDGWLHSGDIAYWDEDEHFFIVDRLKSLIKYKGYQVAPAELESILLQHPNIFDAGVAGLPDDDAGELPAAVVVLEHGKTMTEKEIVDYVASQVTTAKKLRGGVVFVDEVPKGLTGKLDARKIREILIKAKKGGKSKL
A549 tox-2 – A549 cytotoxicity, Nrf2 inhibitor counterscreen; shares compounds with Nrf2 inh; A549 ARE-Fluc cells, cytotoxicity counterscreen; Potency, µM (series often up to 46.1 µM), without a hit: at the top dose activity change, negative = cytotoxicity, actives largely listed as inhibitors; 2% of 1,400 active; AID 720523;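 further: cells exposed to compounds for 18 to 24 hours; on the % scale 0 is the no-effect control and ±100 the full control effect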
ARE-Fluc inh – reduces Nrf2 ARE reporter signal in A549 cells; shares compounds with Nrf2 inh; A549 ARE-firefly luciferase reporter, luminescence; Potency, µM (titrated, usually from 46.1 µM), inactives show at the highest dose activity change, negative = inhibition, usual class: inhibitors; 74% of 1,400 active; AID 720524; further: on the % scale 0 is the no-effect control and ±100 the full control effect; nearly all actives have a fitted effect of over 65% in size
Starred values were filed as active, the others as inactive; [ ] = dose if it differs, or a comment. The call rests on the fitted dose curve; in most records, active means well fitted curve in the direction sought with a large enough effect; inconclusive means small, poorly fitted or top-dose-only effect, or another doubt; inactive means no such curve, though single readings can be large; an effect the other way counts as inactive or inconclusive. Potency means the concentration at half of the fitted maximal effect.

How did COc1cc(OC)cc(C2=Cc3ccc(OC)cc3C(CC(C)=O)N2c2ccc(C#CC3(O)CCCCC3)cc2)c1 (stereo unspecified) do in these assays?
ATXN2 expr inh: -27.5%; S2 tox: inconclusive; Nrf2 ARE act: 6.2%

Results for Cc1nn(-c2ccccc2)c2nc(N)c(C#N)c(-c3ccc(C(C)(C)C)cc3)c12 ?
Nrf2 inh: 6.2%; ATXN2 expr inh: -9.1%; S2 tox: inactive; A549 tox-1: inconclusive; Nrf2 ARE act: -0.1%

Results for Cc1nn(CC(=O)N/N=C/c2cccs2)c(C)c1[N+](=O)[O-] ?
Nrf2 inh: 1.4%; ATXN2 expr inh: -3.5%; S2 tox: inactive; A549 tox-1: -0.2%; Nrf2 ARE act: 0.2%

What do the screens show for `COc1ccccc1NC(=O)Cn1c(=O)oc2cc(S(=O)(=O)NCc3ccccc3)ccc21`?
Nrf2 inh: 2.9%; ATXN2 expr inh: 1.7%; S2 tox: inactive; A549 tox-1: 0.5%; Nrf2 ARE act: 2.9%

Results for Cc1ccc(NC(=O)C2CCCN(C(=O)c3ccc(Cl)cc3)C2)cc1S(=O)(=O)N1CCOCC1 (stereo unspecified) ?
Nrf2 inh: 7.31µM*; ATXN2 expr inh: -25.1%; S2 tox: inactive; A549 tox-1: inconclusive; Nrf2 ARE act: 2.9%; FLuc counter 3: 1.1%; A549 tox-2: -22.9%; ARE-Fluc inh: 13µM*

Results for C=C1c2c(Cl)ccc(O)c2C(O)=C2C(=O)[C@]3(O)C(O)=C(C(N)=O)C(=O)[C@@H](N(C)C)[C@@H]3[C@@H](O)[C@H]12 ?
S2 tox: inactive

What do the screens show for `CCOC(=O)C1=C(CSc2nc3ccccc3s2)NC(=O)NC1c1ccc(OC)cc1` (stereo unspecified)?
Nrf2 inh: 5.8µM*; ATXN2 expr inh: inconclusive; S2 tox: inconclusive; A549 tox-1: inconclusive; Nrf2 ARE act: 0.2%; FLuc counter 3: -20.3%; A549 tox-2: inconclusive

How did NC(=S)N/N=C\c1ccccc1OCc1ccccc1 do in these assays?
Nrf2 inh: -2.9%; ATXN2 expr inh: -14.4%; S2 tox: inactive; A549 tox-1: 7.0%; Nrf2 ARE act: 8.2%

How did Cc1nc2n(c(=O)c1CCN1CCC(C(=O)c3ccc(F)cc3)CC1)CCS2 do in these assays?
ATXN2 expr inh: inconclusive; S2 tox: inactive

How did CC(CC(=O)N1CCN(c2cccc(Cl)c2)CC1)S(=O)(=O)c1ccc2c(c1)NC(=O)CO2 (stereo unspecified) do in these assays?
Nrf2 inh: 6.51µM*; ATXN2 expr inh: -26.2%; S2 tox: inconclusive; A549 tox-1: inconclusive; Nrf2 ARE act: -0.2%; FLuc counter 3: -1.0%; A549 tox-2: -19.0%; ARE-Fluc inh: 23.1µM*

What do the screens show for `Cc1cc(Cl)c(S(=O)(=O)NC2CCCC2)cc1OCC(=O)NC1CCCCC1`?
Nrf2 inh: 6.51µM*; A549 tox-1: -29.7%; Nrf2 ARE act: 0.1%; FLuc counter 3: 2.7%; A549 tox-2: -13.3%; ARE-Fluc inh: 7.31µM*

Results for Cc1ccccc1-n1c(=O)c2c3c(sc2n2cnnc12)CCCC3 ?
Nrf2 inh: inconclusive; ATXN2 expr inh: -18.9%; S2 tox: inconclusive; A549 tox-1: -20.2%; Nrf2 ARE act: 0.4%

What do the screens show for `CC(=O)OCC(=O)C1(O)CCC2C3CCC4=CC(=O)CCC4(C)C3(F)C(O)CC21C` (stereo unspecified)?
Nrf2 inh: 0.0366µM*; ATXN2 expr inh: -5.4%; S2 tox: inactive; A549 tox-1: -11.1%; Nrf2 ARE act: -0.3%; FLuc counter 3: 3.4%; A549 tox-2: -4.8%; ARE-Fluc inh: 0.0206µM*

How did C#Cc1cccc(C(=O)NCc2nc(-c3ccccc3NC(=O)C3CCCO3)oc2C)c1 (stereo unspecified) do in these assays?
S2 tox: inactive

Bioassay records deposited in PubChem by National Center for Advancing Translational Sciences (NCATS).
